# SMN2 splice up = increases expression of the SMN2 splice variant; HEK293 SMN2-luciferase splicing reporter, luminescence, 30-36 h; AID 1458; Potency, µM (highest dose often 46.1 µM), without a hit: at the highest dose activity change, positive = activation, most hits filed as activators; hit rate 2.8% among 210,000; further: % of control where 0% means no effect; nearly all actives have a fitted effect of over 55% in size
#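 qHTS luciferase splicing reporter: luminescence rises when SMN2 exon 7 is included in transfected HEK293 cells. Compound exposure lasted 30-36 h at 37C, with 4.5 mM final sodium butyrate as control, followed by a ONE-Glo read.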
# NPC1 prom act = activates the NPC1 promoter | Huh7 NPC1 promoter luciferase reporter, 24 h | Potency, µM (top dose mostly 9.22 µM), without a hit: at the top dose activation, usual class: activators | hit rate 2.4% among 320,000; further: % of control where 0% means no effect; nearly all actives have a fitted effect of over 60% in size
#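 Stable NPC1-promoter luciferase Huh7 line; cpd (DMSO) 24 h, 37 °C, 5% CO2; Amplite luciferase reagent 10 min RT; luminescence readout. qHTS format.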
# Rab9 prom act = Rab9 promoter activation | Huh7 Rab9 promoter-luciferase reporter, luminescence, 24 h | Potency, µM (doses to about 9.22 µM), without a hit: at the top dose activation, negative = inhibition, hits mostly activators | hit rate 2.8% among 320,000 | AID 485297; further: % of control where 0% means no effect; nearly all actives have a fitted effect of over 60% in size
#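 Cells were plated at 1500 per well in reduced-serum medium with 10% FBS and left 2 h. Compound in DMSO was then added for 24 h at 37 °C. Reporter signal was read by luminescence after 10 min with luciferase detection reagent.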
# ELG1 genotox = genotoxicity induction in ELG1-luciferase HEK293T cells | HEK293T ELG1-luciferase reporter, luminescence, 16 h | Potency, µM (titrated, usually from 46 µM), for the others: top-dose activity change, positive = activation, hits mostly activators | hit rate 1.3% among 330,000 | AID 504466; further: % of control where 0% means no effect; nearly all actives have a fitted effect of over 60% in size
#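 HEK293T cells expressing luciferase-tagged ELG1 were exposed to compound or DMSO vehicle for 16 hr at 37 °C and 5% CO2. Luciferase activity was then measured with ONE-Glo after 30 min at room temperature.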
# FLuc counter = counter-screen for miR-21 project: firefly luciferase inhibitors or activators. purified FLuc, Km substrates, luminescence inhibition. P08659. Potency, µM (series often up to 57.5 µM), for the others: top-dose activity change, negative = inhibition, most hits filed as inhibitors. hit rate 6.9% among 360,000. AID 588342;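 further: plate controls were vehicle for no effect and reference inhibitor for full effect; nearly all actives have a fitted effect of over 55% in size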
# Target sequence (P08659 whole entry, looked up): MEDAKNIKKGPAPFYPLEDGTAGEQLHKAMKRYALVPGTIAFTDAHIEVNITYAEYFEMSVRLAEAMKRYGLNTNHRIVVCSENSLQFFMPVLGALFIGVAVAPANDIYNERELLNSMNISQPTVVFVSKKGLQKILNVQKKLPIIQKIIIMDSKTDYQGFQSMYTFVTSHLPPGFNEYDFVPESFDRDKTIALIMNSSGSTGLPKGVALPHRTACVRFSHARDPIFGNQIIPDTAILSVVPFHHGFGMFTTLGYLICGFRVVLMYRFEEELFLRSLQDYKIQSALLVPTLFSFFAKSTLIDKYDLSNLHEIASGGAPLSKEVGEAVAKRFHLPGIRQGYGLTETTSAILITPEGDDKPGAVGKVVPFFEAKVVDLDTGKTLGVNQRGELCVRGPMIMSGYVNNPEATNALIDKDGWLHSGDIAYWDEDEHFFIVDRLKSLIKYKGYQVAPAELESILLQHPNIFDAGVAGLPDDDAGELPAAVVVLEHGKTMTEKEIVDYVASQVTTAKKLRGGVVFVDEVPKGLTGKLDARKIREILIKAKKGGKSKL
#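 Purified P. pyralis luciferase, 10 nM final, with Km-level 10 uM D-luciferin and 10 uM ATP in 50 mM Tris acetate pH 7.5, 10 mM Mg acetate, 0.01% Tween-20, 0.05% BSA; 6-point qHTS titration about 60 µM downward; luminescence read.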
# The depositor's hits bear a star; u = inconclusive; x = no result given; [ ] = another dose, or the depositor's remark. Hits are enriched below; roughly 7.5% of the tested compounds scored in any of these assays. The call rests on the fitted dose curve; in most records, active means well fitted curve in the direction sought with a large enough effect; inconclusive means small, poorly fitted or top-dose-only effect, or another doubt; inactive means no such curve, though single readings can be large; an effect the other way counts as inactive or inconclusive. Potency means the concentration at half of the fitted maximal effect.
SMILES,SMN2 splice up,NPC1 prom act,Rab9 prom act,ELG1 genotox,FLuc counter
COc1ccccc1-c1cc(-c2ccccc2)nc(=O)[nH]1,x,1%,-2%,1%,0%
COc1cc(/C=N/NC(=S)NCc2ccco2)cc(OC)c1OC,35µM*,-1%,-3%,32%,0%
Cc1ccc(CS/C(Nc2ccccc2C)=C(\C#N)C(N)=O)c(C)c1,-7%,-4%,-3%,1%,-1%
Cc1c(-c2nc(-c3ccc4c(c3)OCO4)no2)nnn1-c1cccc(C(F)(F)F)c1,x,x,x,x,4%
C1CCN=C(Nc2nc3c(s2)CCCC3)CC1,10µM*,u,u,11%,u
CN(CC(=O)Nc1ccc(F)cc1)C(=O)COC(=O)CNC(=O)c1sc2ccccc2c1Cl,x,-2%,0%,3%,-20%
O=C(Nc1cccc(-c2nn[nH]n2)c1)c1cccs1,x,2.8µM*,u,-3%,u
COc1ccc(C(=O)NCC(C)(C)N2CCOCC2)cc1S(=O)(=O)N1CCCC1,x,-2%,1%,0%,1%
COC(=O)c1cccc(NC(=O)C2CCN(S(=O)(=O)Cc3ccccc3)CC2)c1C,x,x,x,x,-1%
Cn1c(/C=N/O)nc2ccccc21,x,7%,13%,4%,-3%
COc1ccccc1-c1c(C)nn2c(N3CCN(c4ccc(Cl)cc4)CC3)cc(C)nc12,x,x,x,x,-5%
N/C(=N\OC(=O)COc1ccc2ccccc2c1Br)c1ccncc1,1%,11%,2%,u,21µM*
COc1ccc(-n2ncc3c(NCCCN4CCOCC4)ncnc32)cc1,-2%,u,u,9.2µM*,11µM*
Cc1ccc(C(=O)NN2C(=O)/C(=C/c3cn(C)c4ccccc34)SC2=S)cc1,10%,14%,8%,-4%,u
O=C(/C=C/c1ccc2c(c1)OCO2)c1ccc[nH]1,16µM*,3.2µM*,u,u,2.1µM*
COc1ccc(/C=C/c2nc3ccccc3c(=O)o2)cc1,x,u,0.089µM*,0.82µM*,0.6µM*
CN1CCN(c2ncnc3c2cnn3-c2ccc(Cl)cc2)CC1,0%,u,0.4µM*,u,0.95µM*
Cc1ccc(NC(=O)CSc2nnc3[nH]c(=O)cc(-c4ccccc4)n23)cc1Cl,x,x,x,x,0.67µM*
CC(NC(=O)CCc1nnc(-c2ccc(-c3ccccc3)cc2)o1)c1nc2ccccc2[nH]1 (centres undefined),x,27%,10%,-8%,11µM*
COC(=O)CCCCCN1C(=O)NC(CC2CC2)C(C(=O)OCc2ccccc2)=C1C (centres undefined),-28%,x,x,x,x
CCN(CC)c1ccc2cc(-c3nc(-c4ccc(Cl)cc4Cl)cs3)c(=O)oc2c1,x,x,x,x,-1%
COc1cc2c(cc1NC(=O)C(C)OC(=O)C1CC(=O)N(Cc3ccco3)C1)oc1ccccc12 (centres undefined),24%,u,u,21µM*,u
CC(O)c1nc2ccccc2n1Cc1nnc(-c2ccc(Cl)cc2)o1 (centres undefined),-25%,8%,16%,11%,17µM*
O=C(Nc1cccc(Cl)c1)Nc1ccccc1-n1ccnc1,x,-3%,5%,0%,-14%
Nc1nc(SCC(=O)Nc2cccc(S(=O)(=O)N3CCCCCC3)c2)n[nH]1,-10%,2%,-1%,-1%,17µM*
SMILES,SMN2 splice up,NPC1 prom act,Rab9 prom act,ELG1 genotox,FLuc counter
COc1cc(NC(=O)c2ccccc2Cl)ccc1NC(=O)c1cccs1,22µM*,u,2.8µM*,u,13µM*
COc1ccc(NC(=O)NNC(=O)c2cc(C3CC3)nc3ccccc23)c(OC)c1,x,0%,9%,-10%,-4%
Cc1ccccc1CC1SC(N)=NC1=O (centres undefined),x,-1%,1%,0%,4%
C=CCn1c(-c2ccc(OC)cc2)csc1=Nc1c(C)n(C)n(-c2ccccc2)c1=O,-19%,1%,0%,-16%,2%
CC1CCCCC1NC(=S)Nc1ccc(SC(F)F)cc1 (centres undefined),u,5%,9%,-13%,21µM*
Cc1cc2ncn(CCOc3ccccc3)c2cc1C,-2%,u,3.5µM*,u,17µM*
C=CCSc1n[nH]c(-c2ccc(OCCC)cc2)n1,11µM*,2.5µM*,2µM*,4.6µM*,11µM*
Cc1cc2cc3c(cc2nc1SCc1ccccn1)OCCO3,-11%[1.84 µM],-4%,u,10%,u
NS(=O)(=O)c1ccc(NC(=O)/C=C/c2ccccc2[N+](=O)[O-])cc1,-9%,1%,0%,-2%,4%
O=C(Nc1nc2c(s1)CCCC2)c1ccc(N2C(=O)CCC2=O)cc1,x,u,u,u,19µM*
CCOC(=O)/C=C/CCC/C=C/C(=O)c1ccccc1,6%,x,x,x,x
CCC/C(=N\NC(=O)C1CC1)c1ccc(Br)cc1,x,-5%,0%,-3%,4%
CC(C)=NNc1nc(-c2ccccc2)cs1,-17%,16%,12%,u,19µM*
N#Cc1c[nH]n2c(NC3CCCCC3)c(-c3ccccc3F)nc12,x,x,x,x,-7%
Cc1cc(C)c(NS(=O)(=O)c2ccc(-c3cnc(C4CC4)o3)cc2)c(C)c1,x,x,x,x,-19%
CCc1ccccc1NC(=O)c1nn(-c2ccc(C)cc2)c(=O)c2c1c1ccccc1n2C,3%,x,x,x,1%
O=C(O)c1ccc(N=Nc2c(O)[nH]c3ccc(Br)cc23)cc1,x,1.3µM*,u,18µM*,11µM*
CCc1nnc(NS(=O)(=O)c2ccc(NS(=O)(=O)c3ccccc3[N+](=O)[O-])cc2)s1,x,0%,3%,-1%,-3%
CCN1C(=O)c2ccc(C(=O)Nc3cccc(C(=O)O)c3)cc2C1=O,x,18%,u,2%,0.27µM*
Fc1cccc(CSc2ccc(-c3cccs3)nn2)c1,x,x,x,x,9.5µM*
Nc1cc(C(=O)OCC(=O)N2CCC(Cc3ccccc3)CC2)ccc1Cl,x,-2%,2%,2%,4%
O=C(COc1ccc(Cl)cc1)NCCS(=O)(=O)N1CCN(c2ccccc2F)CC1,x,-2%,-1%,-7%,-1%
Cc1[nH]c2ccccc2c1-c1csc(N)n1,x,-5%,1%,2%,0%
CC(NC(=O)c1ccco1)C(=O)N1CCN(c2cccc(C(F)(F)F)c2)CC1 (centres undefined),x,1%,-1%,-7%,-3%
O=C(Nc1ccc2c(c1)OCO2)c1cc(-c2ccccc2Cl)on1,x,2.5µM*,1.6µM*,9.2µM*,5.4µM*
O=C(COc1ccc(Cl)cc1Br)NC(=O)NCc1ccccc1,-18%,-2%,-2%,0%,-14%
COc1cccc(CNC(=O)CN2C(=O)CSc3ccc(S(=O)(=O)N4CCCC4)cc32)c1,-26%,-2%,-4%,-2%,-7%
Cc1ccc(C)c(OCC(=O)Nc2ccc3c(c2)OCO3)c1C,u,-2%,0%,1%,u
CC1(C)CC(=O)C(C(C2=C(O)CC(C)(C)CC2=O)c2ccc(O)c([N+](=O)[O-])c2)=C(O)C1,4%,-5%,0%,4%,24µM*
